Compounds with a hit are over-represented: about 4.7% of the library has one in this group of screens.
SKKanGAS inh – inhibitors of SKKanGAS S. pyogenes growth in kanamycin (SK-promoter or general growth effect) | BacTiter-Glo, 6 h | inhibition, % at 7.5 µM | 1.3% of 300,000 active | AID 1662;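 active means mean replicate score, as percent of positive control median, at least 50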;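 further: strain carries kanamycin resistance gene driven by streptokinase promoter and grows in 40 µg/ml kanamycin; loss of luminescence reflects streptokinase promoter inhibition or plain growth inhibition; 0% = median of DMSO wells and 100% = positive control at its reference dose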
PfHsp90 yeast 2 – inhibits growth of yeast expressing Plasmodium falciparum Hsp90; S. cerevisiae expressing PfHsp90, BacTiter-Glo ATP, 48 h; yeast lacking PDR1 and PDR3 efflux regulators; inhibition, % at 9.4 µM; 0.32% of 310,000 active; AID 504621;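 active means every replicate shows inhibition above about 80%, whatever the replicate mean, limit read from the data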;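 further: 0% = DMSO neutral controls and 100% = 20 µM radicicol positive controls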
EBI2 antag – antagonists of human EBI2 receptor; P32249; EBI2 beta-arrestin recruitment, luminescence, 7a,25-OHC stimulated; inhibition, % at 5 µM; 0.81% of 360,000 active; AID 651636; in the data active means inhibition above about 38%;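 further: enzyme fragment complementation signal reports receptor beta-arrestin coupling in cells; 0% = agonist plus DMSO wells and 100% = wells without agonist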
Target sequence (P32249 whole entry, looked up, the tested form may be a part): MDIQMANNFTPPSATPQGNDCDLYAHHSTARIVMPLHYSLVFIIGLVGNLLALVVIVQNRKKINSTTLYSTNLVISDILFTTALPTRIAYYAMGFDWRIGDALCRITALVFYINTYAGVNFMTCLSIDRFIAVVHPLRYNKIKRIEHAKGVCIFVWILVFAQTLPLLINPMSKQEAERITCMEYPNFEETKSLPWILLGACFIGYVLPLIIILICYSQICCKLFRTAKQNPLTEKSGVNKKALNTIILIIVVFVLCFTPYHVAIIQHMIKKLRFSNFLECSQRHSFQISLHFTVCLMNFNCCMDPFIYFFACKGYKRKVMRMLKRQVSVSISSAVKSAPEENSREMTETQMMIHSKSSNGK
tim23-1 inh – tim23-1 yeast growth inhibition; S. cerevisiae tim23-1 growth, BacTiter-Glo luminescence, 24 h; 1.3% of 330,000 active; inhibition, % at 20 µM;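 active means growth inhibition of the mutant yeast at or above 50%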;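 further: temperature-sensitive mutant grown at 25 °C; plate controls were DMSO-treated mutant yeast for no effect and medium wells lacking yeast for full effect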
TIM10 inh – growth inhibitors of TIM10 yeast strain | S. cerevisiae TIM10 strain growth, BacTiter-Glo luminescence, 24 h | 1.4% of 330,000 active | AID 463195 | inhibition, % at 10 µM;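 active means inhibition of 40% or more at the single tested concentration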;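 further: wild-type TIM10 isogenic control strain grown at permissive 25 °C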
tim10-1 inh – inhibits growth of tim10-1 mutant yeast; inhibition, % at 20 µM; 2.2% of 330,000 active; AID 463190; S. cerevisiae tim10-1 ts strain growth, BacTiter-Glo, 24 h;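 active means inhibition of at least 40%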;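 further: mutant grown at 25 °C; 0% = DMSO wells with yeast and 100% = wells holding no yeast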
EBI2 conf – confirmation of human EBI2 receptor antagonists; 29% of 2,400 active; shares compounds with EBI2 antag; EBI2 beta-arrestin luminescence, 7a,25-OHC antagonism; AID 651997; inhibition, % at 5 µM;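 active means inhibition of at least 50%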
EBI2 ag – activates EBI2, counter-screen for EBI2 antagonists; shares compounds with EBI2 antag; EBI2-expressing cells, agonist mode, luminescence, 60 min; 0% vehicle, 100% 7α,25-dihydroxycholesterol control; activation, % at 5 µM; 2,400 tested, under 10 active; AID 652000;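 active means activation of at least 50%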
bGal cs – counter-screen for EBI2 antagonists: E. coli beta-galactosidase inhibition; shares compounds with EBI2 antag; purified beta-galactosidase, luminescent Galacton Star, 15 min; inhibition, % at 5 µM; 1% of 2,400 active; AID 652176;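 active means replicate-average signal at least 3 plate SD below neutral wells, shown as high inhibition, flagging enzyme-inhibiting false positives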;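 further: 0% = DMSO wells with enzyme and 100% = wells lacking enzyme; higher means stronger loss of beta-gal luminescence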
* = called active by the depositor; nt = not tested or not shown.

SMILES	SKKanGAS inh	PfHsp90 yeast 2	EBI2 antag	tim23-1 inh	TIM10 inh	tim10-1 inh	EBI2 conf	EBI2 ag	bGal cs
COc1ccccc1N(CC(=O)NCCSc1ccccc1)S(=O)(=O)c1ccccc1	5	-22	50*	24	7	25	33	-2	-7
Cc1nn(C)cc1S(=O)(=O)Nc1cccc(Cl)c1	2	-6	0	18	-5	6	nt	nt	nt
CC(=O)N1c2ccc(S(=O)(=O)NCC3CCC(C(=O)NCc4ccc(C)cc4)CC3)cc2CC1C (stereo not drawn)	-1	-15	57*	10	16	19	46	0	7
Oc1ccc(-c2cnc3c(Nc4cccc(OC(F)(F)C(F)F)c4)nccn23)cc1	nt	nt	73*	nt	nt	nt	32	0	2
Cc1ccc(S(=O)(=O)c2nnn3c2nc(NC2CCN(Cc4ccccc4)CC2)c2ccccc23)cc1C	27	3	31	4	5	0	nt	nt	nt
O=C(c1ccc(Cl)cc1)N1CCC(O)(CSc2ccccc2)CC1	-3	-18	68*	22	-12	33	71*	2	4
O=c1cc(CN2CCN(Cc3ccc(F)cc3)C(CCO)C2)[nH]c2ccccc12 (stereo not drawn)	3	-1	3	-2	-6	-5	nt	nt	nt
O=C(c1cc2cc(Br)ccc2o1)N1CCCCC1	-3	-2	57*	19	-21	19	17	0	-8
Cc1ccc2[nH]c(C(=O)N3CCN(C(c4ccccc4)c4ccccc4)CC3)cc2c1	5	7	89*	25	25	14	86*	-1	-11
CC(NCC(O)COc1ccc2ccccc2c1)c1ccccc1 (stereo not drawn)	3	12	46*	7	13	-7	18	0	-6
Cc1[nH]c(-c2ccc(F)cc2)cc1C(=O)N1CCN(c2ccccc2)CC1	27	-33	86*	41	25	37	63*	-1	-21
NC(=O)CSc1nnc(-c2ccccc2Br)n1-c1cccc(C(F)(F)F)c1	1	9	-15	15	8	9	nt	nt	nt
COc1ccc(Cc2c(-c3ccccc3)nc3c4ccccc4ccn23)c(C)c1	nt	nt	1	nt	nt	nt	nt	nt	nt
Cc1sc(NC(=O)c2ccco2)c(CN2CCN(c3ccccc3)CC2)c1C	45	7	40*	21	7	14	16	-1	-11
O=C(/C=C/c1ccc2c(c1)OCO2)N1CCN(c2ccc(Cl)cc2)CC1	-21	-5	47*	12	12	16	29	2	5
Nc1c(C(=O)N2CCCCCC2)oc2ccccc12	-4	-15	1	38	16	8	nt	nt	nt
O=C(c1cc2c(=O)n3ccccc3nc2s1)N1CCc2ccccc2C1	-10	nt	nt	44	10	15	nt	nt	nt
CC(C)NC(=O)C1(C)CN(S(C)(=O)=O)CC(=O)N1Cc1cccc(C(F)(F)F)c1 (stereo not drawn)	nt	nt	-3	nt	nt	nt	nt	nt	nt
C[C@H]1CN([C@@H](C)CO)C(=O)CCCn2nncc2CO[C@@H]1CN(C)C(=O)c1ccc2ccn(C)c2c1	nt	nt	-4	nt	nt	nt	nt	nt	nt
COc1ccc2nc(SCC(=O)N3CC(=O)Nc4ccccc43)c(C#N)cc2c1	10	0	57*	9	16	8	35	-1	6
CC(C)OC(=O)c1c(NC(=O)c2ccco2)sc2c1CCCCC2	10	-7	-7	33	36	33	nt	nt	nt
Cc1ccc2c(c1)c1c(n2C)C(C(N)=O)CCC1 (stereo not drawn)	-14	nt	-6	15	-13	4	nt	nt	nt
Nc1c(C(=O)N/N=C/c2ccc(F)cc2)oc2nc(-c3ccccc3)cc(-c3ccco3)c12	8	-7	0	-12	-25	-17	nt	nt	nt
NC(=O)CSc1nnc(-c2ccc(O)cc2)n1Cc1ccco1	0	14	-9	-3	-1	10	nt	nt	nt
Cn1nc(C(C)(C)C)cc1C(=O)N1CCCC(c2cc(C(=O)Nc3ccccc3Cl)no2)C1 (stereo not drawn)	nt	nt	10	nt	nt	nt	nt	nt	nt
SMILES	SKKanGAS inh	PfHsp90 yeast 2	EBI2 antag	tim23-1 inh	TIM10 inh	tim10-1 inh	EBI2 conf	EBI2 ag	bGal cs
Cc1ccc2nc(-c3ccccc3)c(CN3CCSCC3)n2c1	-5	7	11	28	4	35	nt	nt	nt
O=C(NC1CCCC1)C(c1cccs1)N(C(=O)c1csnn1)c1ccccc1F (stereo not drawn)	1	6	-4	3	8	-8	nt	nt	nt
Cc1ccc(NC(=O)[C@@H]2CCCN2C(=O)c2cccs2)cc1S(=O)(=O)N1CCCCC1	nt	-22	-1	2	-8	3	nt	nt	nt
CCN1CCN(C(=O)c2cc3cc(Cl)ccc3[nH]2)CC1	-4	7	84*	5	6	4	67*	1	8
O=CN1CCN(C(=O)c2cc3cc(Cl)ccc3[nH]2)CC1	5	1	59*	2	-9	4	39	-2	-7
CCC(=O)NC(/C=C/c1ccccc1)c1cc([N+](=O)[O-])c2cccnc2c1O (stereo not drawn)	41	nt	nt	-4	28	15	nt	nt	nt
COc1ccc(-n2c(Cc3cccn3C)nnc2SCC(=O)Nc2cccc(Cl)c2)cc1	10	-26	47*	24	7	25	23	-1	9
CCN=C1SC(CC(=O)NCc2ccccc2)C(=O)N1CC (stereo not drawn)	2	-21	-10	3	6	16	nt	nt	nt
CCOC(=O)N1CCN(C(=O)/C=C/c2cccc([N+](=O)[O-])c2)CC1	1	2	48*	11	0	-6	26	-1	-11
COc1ccccc1-c1cc(C(F)(F)F)nc(S(C)(=O)=O)n1	-7	3	18	-9	18	13	nt	nt	nt
Cc1cc(NC(=O)CCC(=O)N(Cc2ccco2)C2(C(=O)NC3CCCCC3)CCCC(C)C2)no1 (stereo not drawn)	-1	-10	14	14	-10	9	nt	nt	nt
CCc1sc(C(=O)Nc2ccc(N3CCOCC3)cc2)cc1C	nt	-4	2	26	1	24	nt	nt	nt
O=[N+]([O-])c1ccc(-c2cnc(SC(c3ccccc3)c3ccccc3)[nH]2)cc1	62*	14	49*	0	5	-6	38	0	6
COc1ccc(-c2cc(C(=O)N3CCN(S(=O)(=O)c4ccc(C)cc4)CC3)[nH]n2)cc1	-15	5	53*	6	4	-7	49	-1	-13
CCn1ncc(/C=C2/SC(=S)NC2=O)c1C	13	-21	6	15	12	23	nt	nt	nt
COc1ccc(S(=O)(=O)N2CCOCC2)cc1NC(=O)CSc1nnc(C2CC2)n1C	nt	-17	-4	14	4	-2	nt	nt	nt
